Hits are enriched below; roughly 3.5% of the tested compounds scored in any of these assays.
GPR151 ag: activates the human receptor GPR151; 1% of 650,000 active; activation, % at 11.2 µM; Q8TDV0; PathHunter beta-arrestin GPR151 cells, luminescence; in the data active means activation above about 4.9%
TEAD-YAP inh: TEAD-YAP interaction inhibition; HEK-TIYL cells, TEAD-Gal4/YAP UAS-luciferase luminescence; inhibition, % at 9.12 µM; 1.4% of 640,000 active; AID 1259422; in the data active means inhibition above about 32%
FBW7 act: activators of human E3 ligase FBW7 | Q969H0 | AlphaScreen FBW7–phospho-cyclin E peptide binding, activator screen | 0.13% of 650,000 active | normalized activity (activation), % at 26.1 µM; in the data active means normalized activity above about 1.9%;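 further: purified mutant Fbw7 with reduced substrate affinity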
MITF inh: blocks human microphthalmia-associated transcription factor. O75030. AlphaScreen MITF homodimerization, bead proximity signal. inhibition, % at 2.6 µM. 0.91% of 650,000 active. AID 1259374; in the data active means inhibition above about 50%
Target sequence (O75030 whole entry, looked up): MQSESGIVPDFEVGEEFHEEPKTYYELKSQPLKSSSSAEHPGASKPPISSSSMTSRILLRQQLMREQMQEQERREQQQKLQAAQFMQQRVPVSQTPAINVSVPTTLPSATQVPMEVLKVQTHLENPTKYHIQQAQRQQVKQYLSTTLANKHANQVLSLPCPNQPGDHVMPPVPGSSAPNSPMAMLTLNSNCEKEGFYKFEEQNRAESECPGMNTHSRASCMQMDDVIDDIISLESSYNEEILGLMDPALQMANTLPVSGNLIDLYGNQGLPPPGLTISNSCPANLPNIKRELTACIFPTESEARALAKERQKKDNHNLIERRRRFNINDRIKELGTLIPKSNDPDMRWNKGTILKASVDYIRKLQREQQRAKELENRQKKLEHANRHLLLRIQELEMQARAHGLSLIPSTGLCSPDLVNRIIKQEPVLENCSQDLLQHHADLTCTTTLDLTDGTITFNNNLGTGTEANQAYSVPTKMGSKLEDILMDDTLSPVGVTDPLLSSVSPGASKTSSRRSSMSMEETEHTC
GPR151 conf act: confirmation of human GPR151 activators; GPR151 PathHunter beta-arrestin cells, luminescence, 90 min; % of EA-reagent control over plate median; activation, % at 11.2 µM; shares compounds with GPR151 ag; 6,700 tested, under 10 active;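 active means mean percent activation across replicates above the confirmation screen cutoff of 4.91%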
GPR119 ag: activates human GPR119 in a GPR151 counter-screen | shares compounds with GPR151 ag | GPR119 PathHunter beta-arrestin cells, luminescence, 90 min; 0 = compound-well median, 100 = enzyme-acceptor control | activation, % at 11.2 µM | 0.3% of 6,700 active;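 active means mean percent activation in the counterscreen above 29.09%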;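 further: counterscreen on off-target GPR119 to flag nonselective hits from the GPR151 activator screen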
Of the large screens only hits and unclear results are named; the others gave an inactive call (follow-up assays come after a bar, where shown); ! = not active in a repeat.

CC1=C(C(=O)OCCc2ccccc2)C(c2ccc([N+](=O)[O-])cc2)C2=C(CC(C)(C)CC2=O)N1 (stereo not given)	none
CC(=O)Nc1ccc(NS(=O)(=O)c2ccccc2[N+](=O)[O-])cc1	none
CC(C)CN1CCN(Cc2nc3ccccc3n2C)CC1CCO (stereo not given)	none
CN1C[C@@H]2C[C@@H](c3ccc(-c4ccc(Cl)cc4)o3)N3CCC[C@@]23C1=O	none
CN1CC(C(=O)N2CCC3(CC2)NC(=O)c2cccnc2N3C)CC1=O (stereo not given)	none
COc1ccc(-c2ccc(/C=C3/SC(N)=NC3=O)o2)c([N+](=O)[O-])c1	none
COc1cccc(CN2CCC(=O)N(Cc3ccc(F)cc3)CC2)c1	none
CCOC(=O)c1c(C)n(C(=O)c2ccco2)c(=O)n1C(=O)c1ccco1	none
CN(CCc1ccccc1)C1CCCN(Cc2ccccn2)C1 (stereo not given)	none
Cc1cccc2cc(CN(Cc3ccco3)Cc3nnnn3C(C)(C)C)c(=O)[nH]c12	GPR151 ag 6.2 | GPR151 conf act inactive | GPR119 ag inactive
COc1ccc(-c2nc3cc(Cl)ccc3o2)cc1OC	GPR151 ag 5.8 | GPR151 conf act inactive | GPR119 ag inactive
CC(=O)NC(Nc1nnc(-c2ccccc2)s1)C(Cl)(Cl)Cl (stereo not given)	none
NS(=O)(=O)c1ccc(NC(=S)Nc2ccc(F)cc2)cc1	none
CCCS(=O)(=O)N1CC(=O)N(c2ccccc2OC)C(C)(C(=O)NC2CCCC2)C1 (stereo not given)	GPR151 ag 6.0 | GPR151 conf act inactive | GPR119 ag inactive
CCCCSc1nnc2c(n1)OC(c1ccc(OC)c(Br)c1)Nc1ccccc1-2 (stereo not given)	none
CS(=O)(=O)N1CCN(Cc2ccccc2[N+](=O)[O-])CC1	none
COc1nc(-c2ccccc2Cl)nc2ccccc12	GPR151 ag 5.2 | GPR151 conf act inactive | GPR119 ag inactive
CCOc1cc(N2CCOCC2)c(OCC)cc1NC(=O)CN(CC)C1CCCCC1	none
CCOCCCn1c(=N)c(C(=O)OC)cc2c(=O)n3cc(C)ccc3nc21	none
CCCNc1cc(-c2ccc(C(=O)NC3CC3)cc2)nc(N)n1	none
CCCCOc1ccc(OCC(=O)N/N=C/c2cccc(OC)c2)cc1	GPR151 ag 5.7 | GPR151 conf act inactive | GPR119 ag inactive
COCCn1c(SCC(=O)Nc2ccc(C)c(C)c2)nnc1C(C)C	GPR151 ag 8.2 | GPR151 conf act inactive | GPR119 ag inactive
COc1cc(Br)cc2cc(C(=O)Nc3ccc(O)cc3)c(=O)oc12	GPR151 ag 7.6 | GPR151 conf act inactive | GPR119 ag inactive
CCOc1ccc(C(=O)NCCn2cc(SC(=N)N)c3ccccc32)cc1	GPR151 ag 5.0 | GPR151 conf act inactive | GPR119 ag inactive
Cc1ccc(N2CC(C(=O)Nc3ccccc3C(=O)NC(C)C)CC2=O)cc1 (stereo not given)	GPR151 ag 6.3 | GPR151 conf act inactive | GPR119 ag inactive
COc1cccc(C2C(C(=O)Nc3ccc(C)cn3)=C(C)NC3=C2C(=O)CC(C)(C)C3)c1 (stereo not given)	none
CCCCc1ccc(NS(=O)(=O)c2ccc(OCC(=O)OC)cc2)cc1	GPR151 ag 5.2 | GPR151 conf act inactive | GPR119 ag inactive
CN1C(=O)c2ccc(S(=O)(=O)c3ccc(C(=O)O)cc3)cc2C1=O	GPR151 ag 5.5 | GPR151 conf act inactive | GPR119 ag inactive
COc1ccccc1CN1CCN(S(=O)(=O)c2ccccc2[N+](=O)[O-])CC1	none
Fc1ccccc1C1CCN(Cc2nnnn2C2CCCC2)CC1	none
COc1cc(-c2n(C)c3ccccc3[n+]2C)ccc1O	none
CC1=C(C#N)C(=O)NC(=O)/C1=C\c1ccc(-c2cccc(C(=O)OC(C)C)c2)o1	GPR151 ag 5.0 | GPR151 conf act inactive | GPR119 ag inactive
CCc1ccccc1NC(=S)Nc1nc2ccc(F)cc2s1	GPR151 ag 5.5, TEAD-YAP inh 45.6 | GPR151 conf act inactive | GPR119 ag inactive
CC[n+]1c(/C=C2\Sc3ccc(C)cc3N2CCO)ccc2ccccc21	GPR151 ag 5.4, TEAD-YAP inh 80 | GPR151 conf act inactive | GPR119 ag inactive
O=S(=O)(c1ccc2oc(-c3ccc(Cl)cc3)nc2c1)c1ccc2oc(-c3ccc(Cl)cc3)nc2c1	GPR151 ag 5.7 | GPR151 conf act inactive | GPR119 ag inactive
CCN(CC)c1ccc2cc(C(=O)Nc3ccc(C)cc3)c(=O)oc2c1	none
O=C(Cc1ccc2c(c1)OCO2)Nc1cc(Nc2ccccc2-c2nn[nH]n2)c(C(F)(F)F)cn1	none
CC1(C)Cc2nc3sc4c(SCC(=O)N5CCOCC5)ncnc4c3cc2CO1	GPR151 ag 5.9 | GPR151 conf act inactive | GPR119 ag inactive
Cc1ccc(C(=O)N(C)c2ccccc2)cc1	GPR151 ag 5.0 | GPR151 conf act inactive | GPR119 ag inactive
Cc1ccc(/C=C/S(=O)(=O)N2CCN(c3ccc(-c4ccncc4)nn3)CC2)cc1	none
NC(=O)c1ccccc1Nc1cc(NC(=O)Cc2ccc(F)cc2)ncc1F	none
C[C@]1(Cn2ccnn2)[C@H](C(=O)O)N2C(=O)C[C@H]2S1(=O)=O	GPR151 ag 10! | GPR151 conf act inactive | GPR119 ag inactive
O=C(Nc1ccc([N+](=O)[O-])cc1)C1CC1	GPR151 ag 7.5 | GPR151 conf act inactive | GPR119 ag inactive
O=C1C(=O)N(CCCN2CCOCC2)C(c2cccc(Br)c2)/C1=C(/O)c1ccc(F)cc1 (stereo not given)	none
COc1cc(C2CC(=O)Nc3cc(C)c(C)cc32)cc(OC)c1OC (stereo not given)	GPR151 ag 13, TEAD-YAP inh 49 | GPR151 conf act inactive | GPR119 ag inactive
O=C1CCCC2=C1C(c1cccc(O)c1)Nc1ccc(C(=O)c3ccccc3)cc1N2 (stereo not given)	none
O=C(COc1ccc2ccccc2c1)Nc1cccc(C(=O)Nc2ccccc2C(=O)O)c1	none
COc1ccc(NC(=O)c2ccc(Br)s2)cc1OC	GPR151 ag 8.8 | GPR151 conf act inactive | GPR119 ag inactive
CN(C)S(=O)(=O)c1ccc(C(=O)OCc2nc3ccccc3s2)cc1	GPR151 ag 6.9 | GPR151 conf act inactive | GPR119 ag inactive
CCCOc1ccc(N2C(=O)CC(NCCCc3ccccc3)C2=O)cc1 (stereo not given)	GPR151 ag 6.1 | GPR151 conf act inactive | GPR119 ag inactive
COc1cc(NC(=O)CSc2ccc(C(=O)O)cn2)ccc1-n1cnnn1	GPR151 ag 8.2 | GPR151 conf act inactive | GPR119 ag inactive
O=[N+]([O-])c1ccc(OCCCCNCCO)cc1	none
O=C(Nc1ccc(-c2nc3ncccc3o2)cc1)c1cc(Cl)ccc1Cl	none
CC1CCCC(NC(=O)COC(=O)CNC(=O)c2ccc(-c3ccccc3)cc2)C1C (stereo not given)	none
COc1ccc(-c2nc(C(=O)N3CCN(C)CC3)sc2-c2ccc(OC)cc2)cc1	GPR151 ag 6.7! (no result: TEAD-YAP inh) | GPR151 conf act inactive | GPR119 ag inactive
O=c1c2ccccc2cnn1CCOc1ccc(Cl)cc1	GPR151 ag 4.9 | GPR151 conf act inactive | GPR119 ag inactive
CNC(=O)C(NC(=O)c1ccc(C)cc1)C12CC3CC(CC(C3)C1)C2 (stereo not given)	none

From PubChem
